From PubChem BioAssay (NCI)
The panel holds about 83,000 compounds, 20% with a hit somewhere; the sample as a whole holds those more often.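 How to read the values: 0–100, growth inhibition (40 = 60% inhibited); 0, no net growth; -100 to 0, cell death (-40 = 40% of starting cells died; -100 = all dead).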 Values without a mark were called inactive. Calls of active or inactive are those of the source. How the source made its calls: active means growth percent below 10; inactive means the rest.

Columns and labels:
Experiment in all cases: NCI-60 one-dose screen, 48 h (100 = growth as untreated, 0 = no growth, -100 = all killed)
[1] = test system: DU-145 prostate; conditions: 10 µM unless noted
[2] = test system: K-562 leukemia; conditions: 10 µM unless noted
[3] = test system: MALME-3M melanoma; conditions: 10 µM unless noted
[4] = test system: MDA-MB-231 breast; conditions: 10 µM unless noted
[5] = test system: RXF 393 renal; conditions: 10 µM unless noted
[6] = test system: SF-268 CNS; conditions: 10 µM unless noted
[7] = test system: SF-295 CNS; conditions: 10 µM unless noted
[8] = test system: SF-539 CNS; conditions: 10 µM unless noted
[9] = test system: UACC-257 melanoma; conditions: 10 µM unless noted
[10] = test system: M14 melanoma; conditions: 10 µM unless noted
[11] = test system: HCT-15 colon; conditions: 10 µM unless noted
[12] = test system: HT29 colon; conditions: 10 µM unless noted
[13] = test system: SNB-75 CNS; conditions: 10 µM unless noted
[14] = test system: SNB-19 CNS; conditions: 10 µM unless noted
[15] = test system: U251 CNS; conditions: 10 µM unless noted
[16] = test system: PC-3 prostate; conditions: 10 µM unless noted
[17] = test system: SK-MEL-5 melanoma; conditions: 10 µM unless noted
[18] = test system: UACC-62 melanoma; conditions: 10 µM unless noted
[19] = test system: LOX IMVI melanoma; conditions: 10 µM
[20] = test system: SK-MEL-28 melanoma; conditions: 10 µM unless noted

SMILES | growth [1] | growth [2] | growth [3] | growth [4] | growth [5] | growth [6] | growth [7] | growth [8] | growth [9] | growth [10] | growth [11] | growth [12] | growth [13] | growth [14] | growth [15] | growth [16] | growth [17] | growth [18] | growth [19] | growth [20]
O=C1C=CC(=O)N1c1cc(Cl)c(Cl)cc1Cl | 109% | 93.9% | 96.6% | 120% | 106% | 102% | 97.5% | 109% | 101% | 103% | 113% | 101% | 82.1% | 108% | 101% | 100% | 111% | 105% | 97.9% | 107%
CN(C)c1ccc(/C=C/c2sc3ccc4ccccc4c3[n+]2C)cc1 | -40% (active) | 0.148% (active) | -48.8% (active) | -61.5% (active) | -95.1% (active) | -65.1% (active) | -35.4% (active) | -54.6% (active) | -48.7% (active) | -76.5% (active) | 0.902% (active) | -100% (active) | -95.6% (active) | -32.5% (active) | -51.2% (active) | -38% (active) | -100% (active) | -75% (active) | -35.3% (active) | -56.6% (active)
CC(O)C(O)C(O)C(O)C(O)C(=O)NNc1ccccc1 (stereo not given) | 96.4% | 67.7% | 105% | 81.1% | 119% | 87.4% | 86.4% | 92.7% | 100% | 85% | 78.6% | 104% | 82.6% | 97.1% | 97.6% | 86.3% | 107% | 30.5% | 48.1% | 103%
CCCc1cc(=O)oc2c3c(c4c(c12)OC(C)(C)CC4)OC(C)[C@H](C)[C@@H]3O (stereo not given in full) | 104% | 71.2% | 139% | 79.9% | 77.5% | 94.4% | 44.5% | 108% | 104% | 102% | 55.5% | 58.8% | 91.5% | 94.4% | 75.1% | 42.7% | 86.9% | 68.9% | 83.1% | 93.1%
CN=C(N)N/N=C(\c1ccccc1)c1ccc(Br)cc1 | -9.2% (active) | -6.02% (active) | 25.9% | -9.39% (active) | -0.626% (active) | 11.9% | -46% (active) | -19.2% (active) | 47.2% | -13.1% (active) | 12.4% | -7.67% (active) | 9.3% (active) | 62.2% | -9.13% (active) | 12.6% | -36.7% (active) | 33.8% | 0.411% (active) | 48%
CCCCCCCCCCCCCCCC[N+]1(C)CCCC1c1cccnc1 (stereo not given) | 52.1% | 36.3% | 64.7% | 30.8% | 45.3% | 29.6% | 42.2% | 33.3% | 75.9% | 17.9% | 77.9% | 15.1% | 37.1% | 29.1% | 16.7% | 8.08% (active) | 43.9% | 50.6% | 49.2% | 97%
O=[N+]([O-])CC(O)c1ccccc1 (stereo not given) | 109% | 99.4% | 122% | 87.6% | 112% | 100% | 113% | 103% | 88.7% | 97.6% | 96.6% | 113% | 91.6% | 101% | 98.7% | 94.9% | 103% | 99.1% | 84.5% | 108%
